Source: PubChem BioAssay (NCI)
The panel holds about 83,000 compounds, 20% with a hit somewhere; the sample as a whole holds those more often.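 Interpretation: 100, growth as untreated; towards 0, rising growth inhibition; 0, no net growth; 0 to -100, cell death. Compounds scoring below 10 were considered active.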 Active and inactive are the calls of the source.

Each molecule was assayed on ACHN renal (assay: NCI-60 one-dose screen, 48 h (100 = growth as untreated, 0 = no growth, -100 = all killed)). Conditions: 10 µM unless noted.

Compound | growth
CCc1cc2c(cc1Cl)nc1c(=O)[nH]c(=O)nc-1n2CCOCC(C)(C)C | 65.7% (inactive)
Cc1cc(=O)[nH]c(O)c1C#N | 99.5% (inactive)
CC1(C)CC[C@]23CC[C@]4(C)[C@H](CC[C@@H]5[C@@]6(C)CC[C@H](NCO)C(C)(C)[C@@H]6CC[C@]54C)[C@H]2[C@H]1OC3 | 26.4% (inactive)
CC(C)[C@H]1c2[nH]c3ccccc3c2C[C@H]2C(=O)N(CCCCCCC(=O)NO)CC(=O)N12 | 98.2% (inactive)
Cn1cc(-c2nc(N)nnc2-c2c[nH]c3ccc(Br)cc23)c2cc(F)ccc21 | 78.5% (inactive)
CCCCCCCCCCCC(=O)NC(C)(C)C(=O)N1CCCC1C(=O)NC(C)(C)C(=O)NC(C)(C)C(=O)N1CCCC1C(=O)NC(C)(C)C(=O)NC(C)(C)C(=O)N1CCCC1C(=O)NC(C)C(=O)NCCC(=O)NC(C)C(=O)NC(C)(C)C(=O)NC(C)(C)C(=O)NC(C)(C)C(=O)NCCC(=O)NC(C)(C)C(=O)NC(C)(C)C(=O)NC(C)(C)C(=O)NC(C)C(=O)NCCC(=O)O (stereo not given) | -100% (active)
CN1CCN(c2ccc(Nc3nc(NCCNC(=O)c4ccccc4)c4sccc4n3)cc2)CC1 | 54.6% (inactive)
Cc1[nH]c(C(=O)Nc2ccccc2OCc2cccc(C(=O)NCCN)c2)cc1Cl | 95.1% (inactive)
CCCc1[nH]c(-c2cc(N)ccc2Cl)c2c1C(=O)CCCC2 | 107% (inactive)
O=C(Nc1ccc(N=Cc2c(O)[nH]c3ccccc23)cc1)Nc1ccc(S(=O)(=O)Nc2ncccn2)cc1 | 104% (inactive)
